# Shown is part of a subset that was picked to be rich in hits.
# TbPYK inhibitor: qHTS of Trypanosoma Brucei Inhibitors; Potency, µM (titrated, usually from 76.8 µM), actives largely listed as inhibitors; AID 624173, 2012; hit rate 0.12% among 410,000; pyruvate kinase (Trypanosoma brucei), Q57TT1; TbPYK enzyme, Kinase-Glo Plus ATP luminescence, 45 min; also: nearly all actives have a fitted effect of over 50% in size
#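 Assay buffer: 50 mM TEA pH 7.2, 100 mM KCl, 10 mM MgCl2, 0.05% BSA, 0.01% Tween-20. Pyruvate kinase from T. brucei plus substrate met compound, then ADP (130 uM final). Luminescence was read post 45 min RT.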
# LmPK inhibitor: qHTS Assay for Inhibitors of Leishmania Mexicana Pyruvate Kinase (LmPK). Potency, µM (series often up to 57.5 µM), actives largely listed as inhibitors. purified LmPK, Kinase-Glo ATP luminescence, 1 h. hit rate 0.37% among 290,000
#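 qHTS format; LmPK 0.1 nM; substrates PEP 0.5 mM and ADP 0.1 mM. One-hour room-temperature incubation, then coupled luciferase luminescence; 0.5 nM enzyme wells mark activation.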
# Giardia FBPA inh: qHTS Assay for Inhibitors of Fructose-1,6-bisphosphate Aldolase from Giardia Lamblia | hit rate 0.71% among 290,000 | AID 2451, 2010 | purified Giardia FBPA | Potency, µM (titrated, usually from 59.6 µM), actives largely listed as inhibitors | A8B2U2; also: nearly all actives have a fitted effect of over 55% in size
# Target sequence (A8B2U2 whole entry, looked up): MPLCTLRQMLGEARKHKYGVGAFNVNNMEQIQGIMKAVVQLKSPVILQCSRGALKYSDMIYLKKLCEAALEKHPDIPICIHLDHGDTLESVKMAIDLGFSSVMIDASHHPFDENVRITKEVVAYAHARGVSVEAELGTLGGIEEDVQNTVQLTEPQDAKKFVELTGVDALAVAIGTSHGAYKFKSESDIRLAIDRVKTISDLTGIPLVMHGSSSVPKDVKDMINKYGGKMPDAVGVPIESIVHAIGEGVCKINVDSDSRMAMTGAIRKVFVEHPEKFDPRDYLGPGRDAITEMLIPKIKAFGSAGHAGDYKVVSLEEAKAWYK
#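 40 nM FBPA preincubated 10 min at RT with compound (up to 57.5 uM final), then substrate plus GAPDH/TPI/NAD/arsenate coupling and diaphorase/resazurin added. Fluorescence read after 20 min at RT, 525/598 nm.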
# Sm TGR inh: qHTS Assay for the Inhibitors of Schistosoma Mansoni Peroxiredoxins; Potency, µM (doses to about 114 µM), usual class: inhibitors; purified TGR, DTNB reduction, TNB absorbance 405 nm; AID 485364, 2010; Schistosoma mansoni thioredoxin glutathione reductase (TGR), Q962Y6; hit rate 3% among 360,000; also: nearly all actives have a fitted effect of over 60% in size
#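 Kinetic colorimetric format: TGR-catalysed, NADPH-driven DTNB reduction monitored via TNB absorbance. Enzyme dispensed at 20 nM; compound exposure 15 min at room temperature before reaction start.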
# Shiga toxin inh: A qHTS for Small Molecule Inhibitors of Shiga Toxin; Vero cells, Shiga toxin protein synthesis inhibition reporter; hit rate 9.2% among 290,000; AID 2315, 2010; inhibition, % at 38.7 µM; in the data active = inhibition mostly above about 28%, no sharp cut-off; inactive = mostly below about 43%
# Cycloheximide cs: Cycloheximide Counterscreen for Small Molecule Inhibitors of Shiga Toxin; cell reporter, cycloheximide protein synthesis inhibition counterscreen; hit rate 12% among 300,000; max response, %; in the data active = max response mostly above about 13%, no sharp cut-off; inactive = mostly below about 14%; also: read at 38.3 µM for the half of the compounds with a filed dose
# A number is an active result; 0 = inactive; ? = inconclusive; - = not tested or not shown. Unless noted, calls follow the shape of the dose curve; as a rule, active = well fitted curve in the direction sought with a large enough effect; inconclusive = small, poorly fitted or top-dose-only effect, or another doubt; inactive = no such curve, though single readings can be large; an effect the other way counts as inactive or inconclusive.
SMILES,TbPYK inhibitor,LmPK inhibitor,Giardia FBPA inh,Sm TGR inh,Shiga toxin inh,Cycloheximide cs
CCC(Sc1nc2nccnc2c(=O)n1Cc1ccc(OC)cc1)C(=O)NC1CCCCC1 (stereo not drawn),0,-,-,0,-,-
Cc1ccc([N+](=O)[O-])c(OCc2ncc(Cl)n2C)c1,0,0,0,0,72,39
O=C(Nc1cccnc1)c1cc2cc(Br)ccc2o1,0,0,0,0,-,22
N#Cc1ccc(S(=O)(=O)N2CCN(C(=O)[C@@H]3CCCN3C(=O)c3cccs3)CC2)cc1,0,-,-,0,-,-
O=[N+]([O-])c1cc2c(c(CSc3ncccn3)c1)OCOC2,0,0,0,0,0,21
CCc1ccc(NC(=O)C2CCCN(S(=O)(=O)c3ccc4c(c3)oc(=O)n4C)C2)cc1 (stereo not drawn),0,-,-,0,-,-
O=c1c2ccccc2c(C=Nc2ccc(S(=O)(=O)N3CCCCC3)cc2)c(O)n1-c1ccc(Cl)cn1,0,0,0,0,0,0
Cc1nc2c(-c3ccc(Cl)cc3)cnn2c2c1CCC2,0,0,0,0,68,35
COc1ccc(NC(=O)CN2C(=O)COc3ccc(S(=O)(=O)Nc4ccccc4)cc32)cc1,0,-,-,0,-,-
COc1ccc(NC(=S)N/N=C/c2ccc(F)cc2)cc1OC,0,0,0,0,46,30
COc1ccccc1CN(C)C(C)C(=O)Nc1cccc(C(C)=O)c1 (stereo not drawn),0,0,0,0,0,0
CN(C)CCn1c2ccccc2c2nc3ccc([N+](=O)[O-])cc3cc21,0,0,0,0,39,16
COc1cc([N+](=O)[O-])ccc1-c1ccc(C(=O)Nc2ccc(NC(C)=O)cc2)o1,?,0,0,20µM,0,0
Cc1ccc(/C=C/C(=O)NCCc2cccc(Cl)c2)o1,16µM,0,0,2.5µM,-,29
Clc1ccccc1Nc1ncnc(-n2cccc2)n1,0,0,0,0,130.6,61.8
COC(=O)c1[nH]c2ccc(C)cc2c1NC(=O)Nc1ccc(OC)cc1,0,0,0,0,0,19
CCc1nc(Nc2ccc(F)c(Cl)c2)c2c3c(sc2n1)CCCC3,0,-,-,0,-,-
Cc1ccc2nc(C(O)C(O)c3nc4ccc(C)cc4[nH]3)[nH]c2c1 (stereo not drawn),0,0,?,0,122,46
CC(=O)c1ccc(NC(=O)CN2CCN(c3ccccc3)CC2)cc1,0,0,0,0,0,0
O=C(NCCN1CCOCC1)c1ccc(NS(=O)(=O)c2cccc([N+](=O)[O-])c2)cc1,0,-,-,0,-,-
COc1ccc(S(=O)(=O)/N=C2\C=C(Nc3ccc(O)cc3)C(=O)c3ccccc32)cc1,0,0,?,0,0,0
Cc1ccc(CNC(=O)[C@H](C)[C@H]2C[C@]2(C)[C@H](NC(=O)OCc2ccccc2)c2ccccc2)o1,0,0,0,31.6µM,0,0
CNC(C)C#Cc1ccc2c(=O)c3c(OC)cccc3oc2c1 (stereo not drawn),-,0,0,?,46.0,36.5
O=C(NCC1CCCO1)C1CC(c2ccccc2Cl)=NO1 (stereo not drawn),0,0,0,0,0,0
NC(=O)c1ccccc1OCCOCCOCCOc1ccccc1C(N)=O,0,0,0,0,0,0
SMILES,TbPYK inhibitor,LmPK inhibitor,Giardia FBPA inh,Sm TGR inh,Shiga toxin inh,Cycloheximide cs
Nc1c(C(=O)Nc2ccccc2)nnn1Cc1ccc(F)cc1Cl,0,-,-,0,-,-
COc1ccc(C2=CC(c3ccccc3Cl)n3nc(-c4ccc(C)cc4)nc3N2)cc1 (stereo not drawn),0,-,-,0,-,-
CCN(CC)c1ccc(/C=C2/C(=O)N(c3ccc([N+](=O)[O-])cc3)N=C2N2CCOCC2)cc1,-,0,0,0,0,0
CC1(C)[C@H](C(=O)O[C@H](C#N)c2cccc(Oc3ccccc3)c2)[C@@H]1C=C(Br)Br,-,-,0,-,0,0
COc1ccc(/C=C2/C(=O)NC(=O)N(Cc3ccco3)C2=O)cc1,-,0,0,-,0,0
CC1CCCCN1C(=O)/C=C/c1ccccc1[N+](=O)[O-] (stereo not drawn),0,0,0,-,0,20
CC(C)c1cc2c(c(O)c1O)[C@@]13CCCC(C)(C)C1CC2OC3=O (stereo partly drawn),?,16µM,5µM,2.8µM,0,0
CCOC(=O)c1cc2sc(C)cc2n1CC(=O)Nc1cccc(C)c1C,0,0,0,0,0,0

# High-throughput results as filed in PubChem BioAssay.
